Measurements taken from PubChem BioAssay (NCATS).
Records with an inconclusive call do not appear. Active and inactive are the calls of the source. Calls come from the whole dose curve; as a rule, active = well fitted curve in the direction sought with a large enough effect; inconclusive = small, poorly fitted or top-dose-only effect, or another doubt; inactive = no such curve, though single readings can be large; an effect the other way counts as inactive or inconclusive.

Tests used:
[1] = target: Cellular tumor antigen p53 (Homo sapiens) (UniProt P04637); test: Primary qHTS for small molecule compounds that upregulate eGFP-tagged delta133p53alpha (in N-terminal) cells. (AID 2060322); details: NCI-H358 eGFP-delta133p53alpha fluorescence, 24 h; activation: hits give high values;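 note: cells pre-induced with doxycycline then dosed without doxycycline; series mostly up to about 56 µM; 0% = DMSO vehicle and 100% = reference activator; nearly all actives have a fitted effect of over 75% in size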
In short: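 NCI-H358 cells pre-induced 24 h with 10 ng/ml doxycycline for eGFP-delta133p53alpha, plated dox-free and exposed 24 h at 37C to titrated compounds. Fixed, Hoechst-stained; gated GFP peak intensity by laser scanning cytometry, normalized to DMSO (0%) and 57.5 uM 5-azacytidine (100%).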

[2] = target: Aldehyde dehydrogenase, mitochondrial (Homo sapiens) (UniProt P05091); test: qHTS for Inhibitors of the Aldehyde Dehydrogenase Family (ALDH2) Primary screen (AID 2061308);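 note: plate controls were vehicle for no effect and reference inhibitor for full effect; nearly all actives have a fitted effect of over 55% in size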
[3] = target: Retinaldehyde dehydrogenase 3 (Homo sapiens) (UniProt P47895); test: qHTS for Inhibitors of the Aldehyde Dehydrogenase Family (ALDH1A3) Primary screen (AID 2061315);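 note: plate controls were DMSO vehicle for no effect and reference inhibitor for full effect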

Cellular tumor antigen p53 (Homo sapiens), sequence (P04637 whole entry, looked up): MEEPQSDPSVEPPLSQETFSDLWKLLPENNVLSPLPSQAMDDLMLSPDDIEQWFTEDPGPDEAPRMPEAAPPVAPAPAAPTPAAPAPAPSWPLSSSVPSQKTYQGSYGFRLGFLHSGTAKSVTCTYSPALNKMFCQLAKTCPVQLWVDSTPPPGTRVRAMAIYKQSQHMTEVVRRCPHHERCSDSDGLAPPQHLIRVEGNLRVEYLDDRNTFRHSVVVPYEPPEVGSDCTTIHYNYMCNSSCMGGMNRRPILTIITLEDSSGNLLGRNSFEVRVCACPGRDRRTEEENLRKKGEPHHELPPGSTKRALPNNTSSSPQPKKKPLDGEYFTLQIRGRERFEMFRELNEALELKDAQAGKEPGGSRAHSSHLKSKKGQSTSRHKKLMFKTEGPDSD

CC1(CO)CC[C@]2(C(=O)O[C@@H]3O[C@H](CO)[C@@H](O)[C@H](O)[C@H]3O)CC[C@]3(C)C(=CCC4[C@@]5(C)C[C@H](O)[C@H](O[C@@H]6OC[C@@H](O)[C@H](O)[C@H]6O)[C@@](C)(CO)C5CC[C@]43C)C2C1 (some centres not stated)
inactive: activation [1] -16% | Potency [2] | Potency [3]

COc1cc(C(O)C(CO)Oc2ccc(CCCO[C@@H]3O[C@@H](C)[C@H](O)[C@@H](O)[C@H]3O)cc2OC)ccc1O (some centres not stated)
inactive: activation [1] -13.4% | Potency [2] | Potency [3]

COc1cc2ncnc(Nc3ccc(F)c(Cl)c3)c2cc1O
inactive: activation [1] 25.7% | Potency [2] | Potency [3]

COC(=O)C1C(O)CCC2CN3CCc4c([nH]c5ccccc45)C3CC21 (configuration not stated)
inactive: activation [1] 23.2% | Potency [2] | Potency [3]

CC1(C)CCCC2(C)C1CC=C1C(=O)OC(O)C12O (configuration not stated)
inactive: activation [1] -6.11% | Potency [2] | Potency [3]

COc1ccc(CC(=O)NCc2ccccc2-c2ccccc2C(=O)NCCc2cccnc2)cc1
inactive: activation [1] 0.955% | Potency [2] | Potency [3]

OC[C@@]1(O)CO[C@@H](OC[C@H]2O[C@@H](OCc3ccccc3)[C@H](O)[C@@H](O)[C@@H]2O)[C@@H]1O
inactive: activation [1] -13.7% | Potency [2] | Potency [3]

C/C1=C\[C@@H](C)C[C@@H](C)[C@@H](Cc2cnco2)OC(=O)/C(C)=C/[C@@H](C)C[C@@H](C)[C@@H](Cc2cnco2)OC1=O
inactive: activation [1] 0% | Potency [2] | Potency [3]

O=C(C[C@@H]1C(C(=O)O)=CO[C@@H](O[C@@H]2O[C@H](CO)[C@@H](O)[C@H](O)[C@H]2O)/C1=C\CO)OCCc1ccc(O)cc1
inactive: activation [1] 1.53% | Potency [2] | Potency [3]
